Myeloid diff MLP – promotes myeloid progenitor differentiation. ER-HoxA9 myeloid progenitors, lysozyme-GFP differentiation, flow cytometry. calls only at 10 µM. actives 1% (n = 360,000);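 active = normalized GFP-positive differentiation at or above the plate's own cutoff, the solvent-only control mean plus 3 SD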;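 also: cells exposed to compound for four days before flow analysis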
TLR4-MyD88 BLA – inhibitors of human TLR4-MyD88 binding; inhibition, % at 8.4 µM; O00206+Q99836; HeLa CL3-4 TLR4/MyD88 BLA complementation, FRET ratio; AID 861; actives 0.18% (n = 200,000); in the data active = inhibition above about 25%;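 also: 0% = vehicle and 100% = reference inhibitor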
NOD2-RIPK2 inh – NOD2-RIPK2 protein interaction inhibition | O43353 | CHO BLA complementation NOD2-RIPK2, CCF4 ratio | inhibition, % at 4.98 µM | actives 0.38% (n = 360,000); in the data active = inhibition above about 21%;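 also: 0% = vehicle only and 100% = reference blocker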
TLR9-MyD88 inh – blocks human TLR9 binding to MyD88 | Q9NR96+Q99836 | CHO BLA complementation TLR9-MyD88, CCF4 FRET ratio | inhibition, % at 4.98 µM | actives 0.21% (n = 340,000);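 active = inhibition above the mean over all tested compounds plus 3 SD, cut at about 21% in these data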;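 also: 0% = DMSO only wells and 100% = clavulanate BLA inhibitor control wells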
Numbers without * were called inactive; i = inactive; u = inconclusive; x = no result shown; + = active, no number. Most compounds without a hit are left out; they make up all but 1.5% or so of the library.

SMILES | Myeloid diff MLP | TLR4-MyD88 BLA | NOD2-RIPK2 inh | TLR9-MyD88 inh
NNc1ncnc2scc(-c3ccc(Cl)cc3)c12 | + | -10 | -10 | -3
Cc1ccc(Cl)cc1N1CCN(C(=O)c2cn(C)c(=O)c3c2c2ccccc2n3C)CC1 | + | 5 | -2 | 0
O=c1c2cc(F)ccc2sn1-c1ccccc1Cl | i | x | -5 | 0
COc1ccc(-c2nc3n(c(=O)c2C#N)CCCS3)cc1 | i | -3 | -3 | -15
COc1cc(CC(=O)NC2CCCc3ccccc32)cc(OC)c1OC (stereo not given) | i | x | 92* | 6
Cc1ccc2c(c1)c1c3n2CCN=C3CCC1 | + | -4 | 4 | -9
CC(C)(C)N1C(=O)c2ccccc2NC(=O)C1C(=O)NCCOc1ccccc1 (stereo not given) | i | x | -5 | x
COCCNC(=O)C1(C)CCN(C(=O)c2ccc(SC(F)(F)F)cc2)C1 (stereo not given) | i | x | -5 | x
CCCN(CC(=O)Nc1ccc(F)c(F)c1F)C(=O)Cn1c(=O)cnc2ccccc21 | + | x | 0 | 6
COC(=O)[C@@]12C[C@@H](CC(=O)N3CCC(c4ccccc4)CC3)C(=O)N(Cc3cccc4ccccc34)C1=CCC(C)(C)C2 | i | x | -6 | x
COc1cc(/C=C(\C#N)C(=O)c2ccc(O)c(O)c2)cc(I)c1O | + | x | 4 | 7
CCOC(=O)c1cc(OCC)c2c(ccc3cc(OC)ccc32)n1 | i | x | -3 | -1
COc1ccc(C(C(=O)NCc2ccccc2)n2c(=O)c(-c3ccco3)nc3ccccc32)cc1 (stereo not given) | i | x | 2 | x
CCCn1c(=N)n(CC(=O)C(C)(C)C)c2ccccc21 | i | 3 | -4 | -13
CC(C)=CC(=O)Nc1nc2ccc([N+](=O)[O-])cc2s1 | + | 7 | -16 | 2
Cn1c(N)c(C(=O)COC(=O)CCc2ccccc2)c(=O)n(C)c1=O | + | -3 | -2 | 12
CC1(c2nnnn2Cc2ccccc2)CCC(=O)N1c1ccc(N2CCOCC2)cc1 (stereo not given) | i | x | -6 | x
COc1cc(CNc2ccc(N3CCCC3)cc2)ccc1OCc1ccccc1F | + | -5 | 2 | 11
Cn1cc(S(=O)(=O)NC[C@H]2O[C@@H](n3cnc4c(N)ncnc43)[C@H](O)[C@@H]2O)cn1 | + | x | 7 | -1
CC(=O)/C(N=Nc1cc(C)ccc1O)=C(\C)O | + | -9 | -5 | -2
COC(=O)c1ccc(C)c(NC(=O)Cc2coc3cc(OC)ccc23)c1 | + | 12 | -9 | -13
CC(C)Cn1c(/C=N/Nc2nc3ccccc3[nH]2)nc2ccccc21 | + | 15 | 5 | 12
CC(C)CSCC1OC(n2cnc3c(N)nccc32)C(O)C1O (stereo not given) | i | x | -14 | -4
COc1cccc(CNc2ccccc2O)c1OCc1ccccc1F | + | 5 | 3 | 5
C=CCC(C=C)S(=O)(=O)c1ccc(C)cc1 (stereo not given) | + | -5 | 2 | -11
SMILES | Myeloid diff MLP | TLR4-MyD88 BLA | NOD2-RIPK2 inh | TLR9-MyD88 inh
COc1ccc2cc3cc(C(=O)N4CCCCCC4)oc3nc2c1 | i | x | -11 | -2
C=CCn1c(C)cc(-c2csc(N)n2)c1C | i | -12 | -4 | 3
Cc1cc(C(=O)N/N=C/c2ccc([N+](=O)[O-])s2)c2ccccc2n1 | + | x | 3 | -2
CCN(CC)c1ccc(-c2sc(Nc3ccccc3)n[n+]2-c2ccc(F)cc2)cc1 | + | x | 10 | 11
COc1ccccc1S(=O)(=O)N[C@@H]1CC[C@@H](CCn2cc(C3CC3)nn2)O[C@@H]1CO | i | x | -8 | x
N#Cc1ccc(N[C@@H]2CCN3C(=O)c4ccccc4[C@@H]3C[C@H]2O)cc1 | + | x | -5 | -4
CCCCCCSc1ccc([C@@H]2[C@H]3C(=O)N(C)C(=O)[C@H]3[C@]3(C(=O)OC)CCCCN23)cc1OC | + | x | -5 | -2
COc1ccc(S(=O)(=O)N2CCC[C@H]2C(=O)N2CCC[C@H]2C(=O)NCc2ccc(F)cc2F)cc1C | i | x | 7 | x
CCOC(=O)[C@H]1[C@H]2COc3ccc(Br)cc3[C@H]2N2C(=O)CN(CCc3c[nH]c4ccccc34)C(=O)[C@@]12C | i | x | 2 | -7
COc1cc(C(=O)Oc2c(CN3CCOCC3)cc(Cl)c3cccnc23)cc(OC)c1OC | + | -14 | -16 | 14
CC(NC(=O)/C(C#N)=C1\N=C(NC(=O)c2cccs2)c2ccccc21)c1ccccc1 (stereo not given) | + | -5 | 0 | 3
CCNC(=O)C1CCCN(C(=O)c2ccc3ccccc3c2)CC1 (stereo not given) | i | x | -9 | x
NNC(=O)c1cccc(COc2ccccc2Br)c1 | + | -8 | 3 | 3
Cc1ccc(S(=O)(=O)Nc2ccccc2OC(C(=O)OC(C)(C)C)C(=O)OC(C)(C)C)cc1 | i | x | -7 | x
O=C(c1[nH]c(C(F)(F)F)nc1-c1ccccc1)N1CCN(c2cccc(C(F)(F)F)n2)CC1 | i | x | -3 | x
COc1ccc(-c2cc(=O)c3cc(OC)ccc3[nH]2)cc1 | + | 4 | -3 | 0
O=C(O)CSc1c(-c2ccccc2)c2cc(Cl)ccc2[nH]c1=O | i | -1 | -9 | -3
O=C(CCl)N1N=C(c2ccco2)CC1c1ccco1 (stereo not given) | u | x | -16 | -2
CCOC(=O)CSc1nc2nc(Cl)c(Cl)nc2[nH]1 | i | x | -2 | -4
N=c1n(CCN2CCCCC2)c2ccccc2n1CC(=O)c1cccc([N+](=O)[O-])c1 | + | x | 3 | 13
Cc1ccc2c(c1)-c1c(cnn1CC(=O)O)CO2 | i | 4 | 2 | -1
O=C(NCCc1ccccc1F)c1cccc2cccnc12 | + | x | -4 | -3
COc1ccccc1C1C=C(c2ccc(Cl)cc2)Nc2nc(NS(C)(=O)=O)nn21 (stereo not given) | x | 5 | x | x
O=C(c1ccc(S(=O)(=O)Cc2cc(F)ccc2F)c([N+](=O)[O-])c1)N1CCCC1 | i | 2 | -3 | 1
CCc1nc(N)nc(N)c1-c1ccc(Cl)cc1 | + | 6 | -8 | 4
SMILES | Myeloid diff MLP | TLR4-MyD88 BLA | NOD2-RIPK2 inh | TLR9-MyD88 inh
CC(C)Cc1ccc(C(C)C(=O)O)cc1 (stereo not given) | + | -4 | -10 | 1
COc1ccc(OC)c(CN2C(=O)CSCC2(C)C(=O)NC(C)C)c1 (stereo not given) | i | x | -8 | x
CCOC(=O)N1CCN(S(=O)(=O)N2CCCC(C(=O)NCc3cccc(OC)c3)C2)CC1 (stereo not given) | + | x | 7 | 4
CC(=O)Nc1ccc(CNc2nc3cc(-c4ccsc4)sc3c(=O)n2C)cc1 | u | x | -3 | x
O=C(C=Cc1ccccc1)c1ccc([N+](=O)[O-])cc1 | i | x | 1 | 0
COc1ccc(CCNC(=O)c2cc(C3CC3)nc3c2cnn3C(C)C)cc1OC | + | x | -6 | -3
CC(C)CNc1ncnc2c1ncn2[C@H]1CN(Cc2ccc(-c3ccccc3)cc2)C[C@@H](CO)O1 | i | x | 1 | x
CN(C)c1ccc(N=C/C=C2\N(C)c3ccccc3C2(C)C)cc1 | + | 8 | 0 | -16
